Screening data: PubChem BioAssay, National Center for Advancing Translational Sciences (NCATS)
VDR inh: inhibitors of human vitamin D receptor. P11473. VDR-SRC2-3 peptide fluorescence polarization, 2 h. Potency, µM, inactives show max response, negative = inhibition, hits mostly inhibitors. 0.93% of 400,000 active. AID 504847; also: % is scaled to controls: 0 for no effect and ±100 for the full control effect
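Reagent solutions, kept cold and dark, are dispensed first; compounds are then pinned in at 23 nl, plates briefly spun, and incubated 2 h at ambient temperature. Inhibition of VDR–SRC2-3 peptide binding is read by fluorescence polarization.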
PLK1 PBD block: blocks phosphopeptide binding to human PLK1 polo-box domain; P53350; Plk1 PBD binding of FITC phosphopeptide, fluorescence polarization; Potency, µM, without a hit: max response, negative = inhibition, usual class: inhibitors; 2.8% of 360,000 active; AID 720504; also: series mostly up to about 57 µM; % is scaled to controls: 0 for no effect and ±100 for the full control effect; nearly all actives have a fitted effect of over 65% in size
Target sequence (P53350 whole entry, looked up, the tested form may be a part): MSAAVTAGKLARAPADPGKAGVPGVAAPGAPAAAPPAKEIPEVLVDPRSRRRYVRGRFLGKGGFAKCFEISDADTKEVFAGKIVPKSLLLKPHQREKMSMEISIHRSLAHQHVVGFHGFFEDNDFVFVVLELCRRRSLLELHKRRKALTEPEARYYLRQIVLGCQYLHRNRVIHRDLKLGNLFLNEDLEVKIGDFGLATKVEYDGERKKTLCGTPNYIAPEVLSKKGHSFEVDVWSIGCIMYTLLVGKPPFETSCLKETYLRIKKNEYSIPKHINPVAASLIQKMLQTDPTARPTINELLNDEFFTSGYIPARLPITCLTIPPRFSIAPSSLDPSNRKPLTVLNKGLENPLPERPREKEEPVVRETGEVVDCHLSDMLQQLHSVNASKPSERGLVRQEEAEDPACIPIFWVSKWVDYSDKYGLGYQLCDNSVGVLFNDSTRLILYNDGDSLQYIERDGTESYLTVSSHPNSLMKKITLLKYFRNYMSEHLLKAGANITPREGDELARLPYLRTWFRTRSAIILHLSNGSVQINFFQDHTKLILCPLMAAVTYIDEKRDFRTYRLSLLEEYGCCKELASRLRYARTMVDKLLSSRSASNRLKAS
HP1b chromo inh: HP1-beta chromodomain-methylated histone interaction inhibition; P83916; AlphaScreen HP1-beta / biotin-H3K9me3 peptide binding; Potency, µM (titrated, usually from 114 µM), without a hit: at the highest dose activity change, negative = inhibition, actives largely listed as inhibitors; 0.56% of 390,000 active; also: nearly all actives have a fitted effect of over 70% in size
Target sequence (P83916 whole entry, looked up): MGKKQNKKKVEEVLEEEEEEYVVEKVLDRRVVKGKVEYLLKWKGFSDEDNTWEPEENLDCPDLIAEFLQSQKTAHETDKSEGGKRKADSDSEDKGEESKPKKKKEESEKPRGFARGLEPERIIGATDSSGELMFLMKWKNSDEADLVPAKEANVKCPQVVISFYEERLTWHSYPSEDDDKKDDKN
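AlphaScreen: HP1-beta (50 nM) preformed 30 min with biotin-H3(1-18)K9me3 peptide (50 nM) in PBS pH 7.4, 0.01% Tween-20. Compound added for 30 min at RT, then streptavidin donor/nickel chelate acceptor beads (10 ug/mL) for 30 min.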
JMJD2A Tudor inh: inhibitors of human JMJD2A Tudor domain; AlphaScreen JMJD2A-Tudor / H3K4me3 peptide binding; Potency, µM (doses to about 114 µM), for inactives: at the highest dose activity change, negative = inhibition, usual class: inhibitors; 4.4% of 390,000 active; AID 504339; also: % is scaled to controls: 0 for no effect and ±100 for the full control effect; nearly all actives have a fitted effect of over 50% in size
L3MBTL1 block: inhibitors of human L3MBTL1 | Q9Y468 | AlphaScreen L3MBTL1–H3K9me1 peptide binding | Potency, µM (top dose mostly 57.1 µM), inactives show top-dose activity, negative = inhibition, most hits filed as inhibitors | 0.66% of 230,000 active; also: % is scaled to controls: 0 for no effect and ±100 for the full control effect; nearly all actives have a fitted effect of over 60% in size
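Read-out is AlphaScreen signal from streptavidin donor and nickel chelate acceptor beads (10 ug/mL final each) bridging L3MBTL1 (50 nM) and biotinylated K9-monomethylated H3(1-15) peptide (75 nM), after 30 min compound exposure at room temperature.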
BAZ2B inh: BAZ2B (human) inhibition; Q9UIF8; AlphaScreen BAZ2B-H3K14Ac peptide displacement; Potency, µM (highest dose often 114 µM), without a hit: top-dose activity change, negative = inhibition, most hits filed as inhibitors; 4.4% of 360,000 active; AID 504333; also: % is scaled to controls: 0 for no effect and ±100 for the full control effect; nearly all actives have a fitted effect of over 60% in size
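Protein-peptide AlphaScreen: BAZ2B 50 nM, b-H3K14Ac 50 nM, 1x PBS pH 7.4 + 0.01% Tween-20. Preincubation 30 min RT; cpd 30 min RT (top 110 uM); beads 20 min RT, light-protected.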
The depositor's hits bear a star; ? = inconclusive; . = no result shown; [ ] = dose if it differs, or a comment. This is a sample that favours compounds with a hit; in the whole collection about 6.9% have one here. Calls follow the shape of the dose curve; as a rule, active = well fitted curve in the direction sought with a large enough effect; inconclusive = small, poorly fitted or top-dose-only effect, or another doubt; inactive = no such curve, though single readings can be large; an effect the other way counts as inactive or inconclusive. Potency is read from the fitted curve at half-maximal effect.

SMILES	VDR inh	PLK1 PBD block	HP1b chromo inh	JMJD2A Tudor inh	L3MBTL1 block	BAZ2B inh
Cc1ccccc1CNC(=O)c1ccc(CS(=O)Cc2ccc(Cl)cc2)o1 (stereo not drawn)	8.2%	.	4.8%	-17.9%	.	-23.3%
Nc1c(C(=O)Nc2cccc(F)c2)nnn1-c1ccc2c(c1)OCCO2	77.5%	-11.7%	28.1%	-13.1%	.	-15.3%
CCOc1ccc(N2C(=O)CC(Sc3ccccc3C(=O)O)C2=O)c([N+](=O)[O-])c1 (stereo not drawn)	-23.7%	26.7µM*	1.8%	?	-1.8%	63.1µM*
CN1C(=O)c2ccc(NC(=S)NC(=O)C(C)(C)C)cc2C1=O	0.0%	-11.9%	3.7%	-19.9%	-1.6%	7.7%
O=c1c2ccccc2nc(-c2ccc([N+](=O)[O-])cc2)n1O	-5.7%	-17.8%	3.9%	?	1.6%	?
Cc1cccc(N2CC(c3nc4ccccc4n3CCC3CCCCC3)CC2=O)c1 (stereo not drawn)	18.8%	.	44.7%	1.3%	.	0.3%
S=c1[nH]nc(-c2ccco2)n1/N=C/C(Cl)=C/c1ccccc1	?	?	?	?	-11.1%	?
COc1ccc(S(=O)(=O)/N=C2\C=C(Nc3ccc(O)cc3)C(=O)c3ccccc32)cc1	-6.1%	-7.1%	10µM*	5.62µM*	.	8.91µM*
COc1ccc(Cc2c3cc(OC)c(OC)cc3cc[n+]2C)cc1OC	-11.5%	?	?	22.4µM*	.	-34.1%
O=C(O)c1cccc(NC2=C(Cl)C(=O)c3ccccc3C2=O)c1	?	16.8µM*	?	56.2µM*	-14.4%	44.7µM*
C=CCn1c(C)cc(-c2csc(NC(=O)CCc3nc4ccccc4c(=O)[nH]3)n2)c1C	-4.9%	-3.4%	-2.4%	-26.2%	-9.4%	?
c1csc(CNc2ccc3c(c2)OCCO3)c1	-20.1%	-26.5%	3.2%	?	-3.3%	50.1µM*
O=S(=O)(Nc1ncccn1)c1ccccc1	?	23.8µM*	10.1%	?	8.3%	?
Cc1ccc(Cl)c(OCCN2CCc3ccccc3C2)c1	?	-11.3%	42.6%	0.7%	11.4%	5.2%
c1ccc(Nc2nc(-c3ccccc3)nc3ccccc23)cc1	-11.9%	-0.3%	101.9%	31.8%	-1.5%[2.29 µM]	-7.0%
CN1C(=O)c2ccccc2C(O)c2ccccc21 (stereo not drawn)	-7.2%	-4.0%	13.0%	-5.4%	.	.
COc1ccc(-c2nnc3n2N=C(c2c(OC)cccc2OC)CS3)cc1	.	.	.	-9.0%	.	.
O=C(O)c1cccc(Nc2nc(-c3ccc([N+](=O)[O-])cc3)nc3ccccc23)c1	11.5%	?	12.1%	-30.4%	.	56.2µM*
CCn1ccnc1CN(C)Cc1cn(-c2ccc(C)cc2)nc1-c1ccc(F)cc1	3.3%	6.3%	?	?	-8.6%	50.1µM*
CC1=CC(C)(C)Nc2ccc(OC(=O)CN3C(=O)c4ccccc4C3=O)cc21	-10.6%	0.0%	?	?	-24.8%	17.8µM*
Cc1ccc(-n2cccc2/C=C2/C(=N)N3C(=NC2=O)SN=C3S(C)(=O)=O)cc1Cl	?	26.7µM*	-35.0%	44.7µM*	?	44.7µM*
COc1ccc(NC(=O)c2c[nH]n3c(=O)cc(C4CCN(C(=O)OC(C)(C)C)CC4)nc23)cc1Cl	-8.7%	23.8µM*	17.0%	-26.7%	.	?
COc1cc2[nH]c(=S)n(NC(=O)c3ccccc3)c(=O)c2cc1OC	1.6%	-10.5%	18.8%	89.1µM*	.	?
C[C@H](NC(=O)c1ccccc1)C(=O)Nc1nc(-c2ccccn2)cs1	6.7%	-11.6%	35.7%	79.4µM*	.	14.1µM*
COc1ccc(C2=NC(C)(C)N(CC(=O)Nc3cccc(C)c3)C2=O)cc1	9.7%	.	45.6%	-2.7%	.	-21.3%
SMILES	VDR inh	PLK1 PBD block	HP1b chromo inh	JMJD2A Tudor inh	L3MBTL1 block	BAZ2B inh
COc1cc(OC)c(NC(=O)Cn2c(=O)nc(-c3ccccc3)c3ccccc32)cc1Cl	-5.4%	.	7.9%	-16.7%	.	4.1%
O=C(O)Cn1c(-c2ccccc2)nc2ccccc21	-6.0%	26.7µM*	-0.5%	20.5%[11.4 µM]	5.0%	-32.4%
Cc1cc(NC(=O)COc2ccccc2)cc(-c2nc3ccccc3o2)c1O	-0.9%	.	20.5%	3.0%	.	-8.9%
Cc1ccccc1-c1ccc2ncnc(N(C)Cc3ccco3)c2c1	31.6µM*	.	.	.	.	.
N#Cc1ccc(C(=O)Nc2ccc(Cl)c(-c3nc4cc(Cl)ccc4o3)c2)c(F)c1	-8.9%	.	3.3%	-16.0%	.	?
O=S(=O)(c1cccc(Cn2nnc(-c3ccccc3)n2)c1)N1CCOCC1	9.3%	-2.3%	50.9%	-0.3%	1.8%	.
COc1ccc(N=C(C)C2=C(O)c3ccccc3C2=O)cc1	19.9%	-6.7%	7.0%	?	-6.5%	?
CCOCCCNC(=O)CN1C(=O)CCn2nc(-c3cccn3C)cc21	-7.4%	.	-3.5%[57 µM]	-27.2%	.	-37.9%
COc1cccc(-n2sc3c(c2=S)-c2cc(OC)ccc2NC3(C)C)c1	-8.7%	1.7%	5.62µM*	11.2µM*	?	10µM*
CCC(C)c1ccc(NC(=O)C/C(C)=N/NC(=O)c2cnccn2)cc1 (stereo not drawn)	13.1%	-7.7%	23.0%	-17.2%	6.7%	10.6%
CCc1ccc(/C(C)=N/NC(=O)CNC(=O)/C=C/c2ccco2)cc1	16.3%	?	22.4µM*	22.4µM*	.	.
COc1ccc2c(CC(=O)OCC(=O)Nc3ccc(C)cc3)coc2c1	-1.3%	2.4%	4.3%	-28.9%	?	50.1µM*
CCCC[C@]12Cc3cc(C#N)ccc3C(O1)c1c(c3ccccc3oc1=O)O2	.	.	.	.	.	-2.4%[22.9 µM]
C[C@H]1CN([C@@H](C)CO)C(=O)c2cc(Br)cnc2O[C@@H]1CN(C)S(C)(=O)=O	.	-9.0%	.	.	.	.
CN(C)c1ccc(NC(=S)c2ccc3ccccc3n2)cc1	?	1.06µM*	41.3%	-12.4%	.	2.51µM*
COc1ccc(C(=O)NCC(c2ccc(N(C)C)cc2)N2CCc3ccccc32)cc1OC (stereo not drawn)	5.0%	.	?	20µM*	.	20µM*
COc1ccc(Oc2ncc3nc(-c4ccccc4)c(=O)n(CCC#N)c3n2)cc1	-0.9%	.	.	.	.	.
OCC1OC(n2cnc3c(SCc4ccccc4)nc(F)nc32)C(O)C1O (stereo not drawn)	-2.6%	-0.8%	20.4%	-9.6%	.	.
c1ccc(Oc2cccc(OCCCn3cncn3)c2)cc1	0.6%	-23.2%	46.1%	-6.1%	.	10.7%
Cc1ccc(-c2ccc(CN3C(CC(C)C)C(=O)N(Cc4cn(CC5CCCCC5)nn4)CCS3(=O)=O)cc2)cc1 (stereo not drawn)	.	-6.7%	.	.	.	.
O=[N+]([O-])c1cc(S(=O)(=O)Nc2ccccc2)ccc1Nc1ccccc1	-17.1%	2.2%	?	22.4µM*	.	.
C=CCNC(=O)COc1cc(C)cc(C)c1C	-3.5%	-3.8%	38.6%	-14.1%	6.0%	79.4µM*
O=C1CCc2cc(S(=O)(=O)Nc3cccc(F)c3)ccc2N1	.	.	.	-17.0%	.	.
